# Screening results deposited in PubChem BioAssay by National Center for Advancing Translational Sciences (NCATS).
# AMA1 RON2 block – inhibitors of Plasmodium falciparum AMA1-RON2 interaction | Potency, µM (titrated, usually from 58.2 µM), without a hit: top-dose activity change, negative = inhibition, hits mostly inhibitors | AlphaScreen AMA1-biotinylated RON2 peptide binding | AID 720542 | 360,000 compounds, 0.2% hits;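 note: 0% = vehicle wells and -100% = peptide control; nearly all actives have a fitted effect of over 45% in size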
#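 AMA1 (3D7) with his tag at 25 nM final met compounds first, then biotinylated RON2 peptide at 25 nM; detection used donor plus acceptor beads, 10 µg/mL apiece, read by AlphaScreen after 30 min at room temperature.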
# SARS PLpro yeast – blocks SARS-CoV papain-like protease in a yeast assay; S. cerevisiae expressing SARS-CoV PLpro, growth rescue; Potency, µM (highest dose often 32.9 µM), inactives show top-dose activity, positive = growth rescue, actives largely listed as activators; 330,000 compounds, 0.19% hits; AID 485353; calls by dose curve; note: 0% is about no effect; nearly all actives have a fitted effect of over 55% in size
# VACV mCherry inh – vaccinia inhibition (mCherry reporter) | Potency, µM (titrated, usually from 36.5 µM), for the others: top-dose activity change, negative = inhibition, actives largely listed as inhibitors | AID 720579 | 310,000 compounds, 0.63% hits | Vaccinia virus mCherry reporter infection, fluorescence; calls by dose curve; tested in A549 cells; note: % is set by controls: 0 for no effect and ±100 for the full control effect; nearly all actives have a fitted effect of over 35% in size
# VACV Venus inh – vaccinia inhibition (Venus reporter); 330,000 compounds, 0.46% hits; Potency, µM (top dose mostly 36.5 µM), without a hit: at the top dose activity change, negative = inhibition, hits mostly inhibitors; Vaccinia virus Venus reporter expression, fluorescence; calls by dose curve; tested in A549 cells; note: % is set by controls: 0 for no effect and ±100 for the full control effect; nearly all actives have a fitted effect of over 30% in size
# AmpC no deterg – AmpC beta-lactamase inhibition without detergent. AmpC nitrocefin hydrolysis, absorbance 480 nm, 0.0001% Triton. Potency, µM (highest dose often 57.1 µM), for inactives: top-dose activity change, negative = inhibition, most hits filed as inhibitors. 330,000 compounds, 0.52% hits;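 note: plate controls were no compound for no effect and no enzyme for full effect; nearly all actives have a fitted effect of over 20% in size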
# Target sequence (P00811 whole entry, looked up): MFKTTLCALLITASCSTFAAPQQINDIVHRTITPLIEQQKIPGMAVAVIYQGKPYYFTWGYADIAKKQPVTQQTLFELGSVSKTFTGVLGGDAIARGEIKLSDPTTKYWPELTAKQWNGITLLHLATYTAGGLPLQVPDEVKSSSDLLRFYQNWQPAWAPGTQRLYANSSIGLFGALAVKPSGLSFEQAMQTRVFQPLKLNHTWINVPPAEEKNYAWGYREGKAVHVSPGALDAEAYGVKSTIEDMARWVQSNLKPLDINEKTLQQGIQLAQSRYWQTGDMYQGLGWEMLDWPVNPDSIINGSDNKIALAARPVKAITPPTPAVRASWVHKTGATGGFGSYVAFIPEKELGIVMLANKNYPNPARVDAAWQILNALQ
#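 20 mM phosphate pH 7.0 + 0.01% (detergent screen) or 0.0001% Triton X-100; 5.3 nM AmpC reagent; cpd preinc 15 min RT; nitrocefin (800 uM stock) to start; A480 q20 s × 4 min; Activity was normalised to no-enzyme and no-compound control wells.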
# AmpC detergent – blocks E. coli AmpC beta-lactamase in detergent assay | AID 485294 | P00811 | 370,000 compounds, 0.041% hits | AmpC hydrolysis of nitrocefin, absorbance 480 nm, 0.01% Triton | Potency, µM (highest dose often 114 µM), for inactives: at the top dose activity change, negative = inhibition, most hits filed as inhibitors;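 note: 0% = no-compound wells and -100% = no-enzyme wells; nearly all actives have a fitted effect of over 25% in size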
#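 20 mM phosphate pH 7.0 + 0.01% (detergent screen) or 0.0001% Triton X-100; 5.3 nM AmpC reagent; cpd preinc 15 min RT; nitrocefin (800 uM stock) to start; A480 q20 s × 4 min; Activity was normalised to no-enzyme and no-compound control wells.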
# Active calls of the source: *; i = inactive; ? = inconclusive; / = not tested or not shown; [ ] = another dose, or the depositor's remark. The list is not random: actives were taken first. Their share in the collection is about 1.3%. Unless noted, calls come from the whole dose curve; as a rule, active = well fitted curve in the direction sought with a large enough effect; inconclusive = small, poorly fitted or top-dose-only effect, or another doubt; inactive = no such curve, though single readings can be large; an effect the other way counts as inactive or inconclusive. Potency is the fitted concentration of half-maximal effect.
SMILES,AMA1 RON2 block,SARS PLpro yeast,VACV mCherry inh,VACV Venus inh,AmpC no deterg,AmpC detergent
CN(C)CCNc1ccc2nnn3c4ccc(O)cc4c(=O)c1c23,20%,/,?,?,/,/
CCc1ccc(/C=N/NC(=O)c2c[nH]c3ccccc23)s1,-1%,8%,?,?,22µM*,-1%
Cc1ccc(NCCC(=O)c2cccc([N+](=O)[O-])c2)c(C)c1,?,-32%,-15%,-19%,20µM*,5%
COc1ccccc1NC(=S)NNC(=O)c1nn(C)c(C)c1Cl,-9%,8%,-13%,-6%,-18%,-9%
CCOC(=O)c1ccc(NC(=O)c2ccccc2)cc1,-1%,-7%,i,-7%,10µM*,?
COc1ccc(/C=N/n2c(SC)nnc(C(C)(C)C)c2=O)cc1OC,-8%,6%,/,-18%,144%,-13%
O=C(O)c1ccc(S(=O)(=O)N[C@H](Cc2ccc([N+](=O)[O-])cc2)C(=O)O)cc1,/,2.2µM*,/,/,-14%,-11%
O=C1CC(c2ccc(Cl)c([N+](=O)[O-])c2)c2ccc3ccccc3c2N1 (stereo not given),0%,2%,11µM*,?,-24%,-4%
CCc1ccc(S(=O)(=O)ON2C(=O)c3ccccc3C2=O)cc1,0%,0%,-2%,1%,-5%[2.29 µM],35µM*
Cc1nnc(N2CCC(C(=O)NCc3ccc(N(C)C)cc3)CC2)c2nn(-c3ccccc3)c(C)c12,/,/,13µM*,13µM*,/,-2%
Cc1cccnc1-c1cccc2c1OC(CNC(=O)C1CCCc3c1[nH]c1ccccc31)C2 (stereo not given),/,/,-6%,-21%,/,/
CCCSc1nc2c(cnn2-c2ccccc2)c(=O)[nH]1,-10%,-10%,i,-12%,-31%,9%
Cc1cc(C)c2nc(NNC(=O)c3ccc(S(=O)(=O)N4CC(C)CC(C)C4)cc3)sc2c1 (stereo not given),53%,?,?,?,-28%,0%
Cc1ccsc1C(=O)N(Cc1cc2ccc(F)cc2nc1N1CCC(O)CC1)CC1CCCO1 (stereo not given),/,/,-7%,5%,/,/
CCc1ccc(NC(=O)N2c3ccccc3Sc3ccccc32)cc1,/,/,-11%,-9%,/,11%
O=C(N/N=C\c1c[nH]c2ccccc12)c1ccc(O)cc1,2%,-2%,i,-9%,-20%,0%
Cc1ccccc1NC(=O)COC(=O)/C=C/c1cn(-c2ccccc2)nc1-c1cccnc1,19%,14%,-14%,-6%,-21%,-6%
COC(=O)CC1(c2cccc3ccccc23)C(=O)c2ccccc2C1=O,-17%,-8%,/,2.8µM*,-16%,?
Cc1nc(Cl)cc(N/N=C/c2ccc(O)cc2)n1,-4%,-4%,/,/,-23%,5%
C/C(=N/Nc1nc(-c2ccccc2)cc(-c2ccc(F)cc2)n1)c1cccc(N)c1,36%,1%,22µM*,?,-9%,-3%
NS(=O)(=O)c1ccc(NS(=O)(=O)c2ccc(NC(=O)c3ccc(-c4ccccc4)cc3)cc2)cc1,-7%,3%,i,-3%,11µM*,-12%
COc1cccc2sc(N3CCN(C(=O)c4ccc([N+](=O)[O-])o4)CC3)nc12,-25%,9%,8.9µM*,13µM*,156%,-2%
O=C(NN=C1CCCC1)c1[nH]c2ccc(Br)cc2c1-c1ccccc1,55%,0%,11µM*,?,-30%,-7%
NC(=O)c1ccccc1OCCOc1ccc(Br)cc1,-1%,-16%,-6%,?,2%,1%
CC(C)N(C(=O)[C@H]1C[C@H](CC(=O)NCCCN(C)C)C(=O)N2CCc3c([nH]c4cc(-c5ccco5)ccc34)[C@]12C)C(C)C,-29%,-5%,10µM*,?,242%,/
SMILES,AMA1 RON2 block,SARS PLpro yeast,VACV mCherry inh,VACV Venus inh,AmpC no deterg,AmpC detergent
COCCn1c(=O)[nH]c(=O)c2c1nc(-c1ccc(-c3ccc(Cl)cc3[N+](=O)[O-])o1)n2Cc1ccccc1,-6%,2%,?,?,7.9µM*,-1%
Cc1cccc(C(=O)NCc2nc(-c3ccccc3NC(=O)C3CCCO3)oc2C)c1 (stereo not given),/,/,-9%,5%,/,/
CCNC(=O)C1(C)CCN1C(=O)CCc1cccc(Cl)c1 (stereo not given),5%,/,i,-12%,/,/
Cc1ccc(-n2nc(C)c3c(C)cc(=O)n(CC(=O)NC(C)C)c32)cc1,/,/,-6%,7%,/,12%
CC(=O)Nc1ccccc1OCCOc1ccc(Br)cc1,0%,3%,13µM*,-23%,2%[11.4 µM],?
COc1ccc(CN2CCOc3c(O)cc(-c4cc(C)c5ccc(F)cc5n4)cc3C2)c(O)c1,/,/,-18%,-10%,/,/
OCCN1CCN(Cc2ccc3c(c2)CN(Cc2ccc4ccccc4c2)CCO3)CC1,/,/,-11%,10%,/,/
CCCC1(CCC)C(=O)NC(=NCc2ccccc2)NC1=O,-1%,1%,?,16µM*,-26%,?
Cc1nnc(C)c2c(C)n(-c3ccc(Br)cc3)c(C)c12,/,2%,/,/,-19%,3%
COC(=O)CC1C(=O)NCCN1C(=O)CN1Cc2ccccc2OC(c2ccccc2)C1 (stereo not given),/,/,-9%,-7%,/,/
O=C(Nc1cccc(Cl)c1)c1c(NC(=O)C(F)(F)F)sc2c1CCCC2,/,/,13µM*,?,/,3%
O=Nc1c(-c2ccccc2)n(O)[n+]([O-])c1-c1ccccc1,-26%,/,?,11µM*,/,/
Cc1cc(Cl)c(S(=O)(=O)Nc2ccon2)cc1OCC(=O)NC1CCCCC1,16%,0%,-12%,0%,0.22µM*,-1%
Cc1cc(O)c(Oc2cc(C)cc(O)c2O)c(O)c1,4.5µM*,0%,-14%,-10%,-42%,6%
N=c1nc2n(cc1F)C1OC(CO)C(O)C1O2 (stereo not given),5%,/,5.6µM*,?,/,/
CCC(=O)NCc1c(Cl)cccc1-n1cccc1,-1%,3%,/,/,-8%,3%
